This is an account of results in PubChem BioAssay (NCATS).

Assay [1] in a line: COV-362 Cancer Cell Toxicity qHTS against the NCATS CANVASS Library (AID 1347352). Further: potency means the concentration at half of the fitted maximal effect. An outline of the steps: (§1)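 1000 cells/well, 4 h pre-incubation 37 °C/5% CO2; 11-pnt titration; 72 h; CellTiter-Glo 15 min RT, luminescence.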
(In qHTS, concentration-response curves come from the screen itself.)

The nature of assay [2]: G06 Cancer Cell Toxicity qHTS against the NCATS CANVASS Library (AID 1347368). Further: nearly all actives have a fitted effect of over 60% in size. Further: potency means the concentration at half of the fitted maximal effect. The gist of the method: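 ATP luminescence (CellTiterGlo) readout of cytotoxicity. Canine G06 glioma cells, 500/well, 72 hr incubation at 37C with compounds; bortezomib titration served as control.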
Assay [3] in a line: qHTS for Antimalaria activity screened against the NCATS CANVASS Library (AID 1347380). Further: nearly all actives have a fitted effect of over 40% in size. Further: potency means the concentration at half of the fitted maximal effect. The gist of the method: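 SYBR Green fluorescence (ex 485, em 535 nm) read after saponin/Triton lysis and 18 h further incubation; Dd2 asexual blood-stage parasites, 72 h compound exposure, 11-pt concentration series, 2.5% hematocrit, 0.3% parasitemia.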
The nature of assay [4]: qHTS for inhibitors of ER calcium dysfunction: SERCaMP assay screened against the NCATS CANVASS Library (AID 1347393). Further: nearly all actives have a fitted effect of over 40% in size. Further: potency means the concentration at half of the fitted maximal effect. The gist of the method:
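qHTS in SH-SY5Y reporter cells: 16 h compound pretreatment, 4 h thapsigargin, then secreted Gaussia luciferase measured by luminescence.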

Assay [5] is described as follows: OV-KATE Cancer Cell Toxicity qHTS against the NCATS CANVASS Library (AID 1347345). Further: potency means the concentration at half of the fitted maximal effect. The gist of the method:
(§2)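 Viability read-out: CellTiter-Glo luminescence after 72 h compound exposure at 37 °C/5% CO2. Cells plated at 1000/well, 4 h pre-incubation; 11-point titration. Bortezomib served as control.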

A short description of assay [6]: UWB1.289 Cancer Cell Toxicity qHTS against the NCATS CANVASS Library (AID 1347347). Further: nearly all actives have a fitted effect of over 60% in size. Further: potency means the concentration at half of the fitted maximal effect. The gist of the method:
as §2

Assay [7] is described as follows: OV-SAHO Cancer Cell Toxicity qHTS against the NCATS CANVASS Library (AID 1347348). Further: nearly all actives have a fitted effect of over 55% in size. Further: potency means the concentration at half of the fitted maximal effect. The gist of the method: as §2
Assay [8] in a line: Panc-1005 Cancer Cell Toxicity qHTS against the NCATS CANVASS Library (AID 1347349). Further: nearly all actives have a fitted effect of over 60% in size. Further: potency means the concentration at half of the fitted maximal effect. An outline of the steps: as §2
The nature of assay [9]: UWB1.289-WTBRCA1 Cancer Cell Toxicity qHTS against the NCATS CANVASS Library (AID 1347354). The gist of the method: as §1
Assay [10] in a line: MCF7 Cancer Cell Toxicity qHTS against the NCATS CANVASS Library (AID 1347369). Further: potency means the concentration at half of the fitted maximal effect. The gist of the method: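 Luminescent ATP signal (CellTiterGlo) served as the cytotoxicity read-out after MCF7 breast cancer cells had been incubated 72 hr at 37C with natural products in an 11-point titration.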
In assay [11] the test system is Zika virus NS2B-NS3 protease (linked construct). In words: Primary screen NINDS Rhodamine qHTS for Zika virus inhibitors (AID 1347160). Further: nearly all actives have a fitted effect of over 55% in size. Further: potency means the concentration at half of the fitted maximal effect. An outline of the steps:
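Rhodamine110-peptide cleavage (1.5 µM substrate) by 25 nM linked NS2B-NS3 enzyme at pH 8.0 (Tris, Tween 20), after 15 min RT preincubation with compounds; 15-min fluorescence change normalized to controls and Hill-fitted.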

Structures are written as SMILES. Results filed as inconclusive are left out. The source made the active and inactive calls. The call rests on the fitted dose curve; in most records, active means well fitted curve in the direction sought with a large enough effect; inconclusive means small, poorly fitted or top-dose-only effect, or another doubt; inactive means no such curve, though single readings can be large; an effect the other way counts as inactive or inconclusive. Starred links: 1 amine or outer side, 2 acyl side, 3 side chain; linkers in the order of their positions; H or OH if unused. Positions of bridges follow the written chain, without caps; N, C: chain ends. Non-standard residues stand in square brackets, D forms with d. Residues, ends and D or L forms follow the SMILES beside them. ξ: configuration not given here. *: point of attachment. X3 = C[C@@H](Oc1ccc([C@H](N[*:1])C(=O)[*:2])cc1)[C@]1(/C=C\C(=O)[*:3])CO1; d(aIle) = CC[C@H](C)[C@@H](N)C(=O)O; X2 = CC(C)[C@@H](O)C(C)C(=O)*; ξNMeF = CNC(Cc1ccccc1)C(=O)O; ξT = CC(O)C(N)C(=O)O; ξS = NC(CO)C(=O)O

Consider `CO[C@H]1[C@H](O[C@H]2CC[C@]3(C=O)[C@H]4CC[C@]5(C)[C@@H](C6=CC(=O)OC6)CC[C@]5(O)[C@@H]4CC[C@]3(O)C2)O[C@H](C)[C@H](O)[C@@H]1OC`, for which the figures for the Potency in [1] and in assay [2] were 236 nM (active) and 296 nM (active), respectively. Besides, the Potency result in [3] and in assay [4] was “inactive” in each case.

Take `CC[C@]12C=CCN3CC[C@]4(C(=C(C(=O)OC)C1)Nc1ccccc14)[C@@H]32`: the Potency entry in [5], in assay [6], in assay [7], in [8], in assay [1] and in [9] was “inactive” throughout. Further, in [10], the Potency result was “inactive”. Further, in assay [3], the Potency was 42 nM (active).

`c1ccc2nc3c(cc2c1)[nH]c1ccccc13`: the Potency entry in [5], in assay [6], in assay [1], in assay [9], in [10] and in assay [3] was “inactive” each time.

For `C/C=C1/CN2CC[C@]34C(=C(C(=O)OC)[C@H]1C[C@H]23)Nc1ccccc14`, the Potency result in [11], in assay [5], in assay [6], in assay [7], in assay [1] and in assay [9] was “inactive” throughout. Moreover, the Potency result in [3] is “inactive”. For the same compound, the Potency in assay [4] was 19300 nM (active).

For `CO[C@@H](/C=C/CC/C=C/C(=O)O)[C@@H](O)[C@H](C)/C=C(\C)[C@H](O)[C@H](C)C(=O)CCCC1CC(=O)NC(=O)C1`, the Potency entry in assay [5], in assay [6], in assay [7], in assay [8], in assay [1] and in assay [9] was “inactive” in each case. Further, the Potency entry in [2], in assay [10] and in [4] was “inactive” throughout.

With `C=C[C@]12C=CCN3CC[C@@]4(c5ccccc5NC(=O)[C@@H]4C1)[C@@H]32`, the Potency entry in [5], in [6], in assay [7], in assay [8], in assay [1] and in [9] was “inactive” in each case. Moreover, the Potency entry in assay [10] was “inactive”.

For `CC(C)CC1C(=O)O[C@H](C(C)C)C(=O)N(C)C(CC(C)C)C(=O)O[C@@H](C(C)C)C(=O)N(C)C(CC(C)C)C(=O)O[C@H](C(C)C)C(=O)N(C)C(CC(C)C)C(=O)O[C@@H](C(C)C)C(=O)N1C` (some centres not stated), the Potency in [11] is 4400 nM (active); in assay [7] it was 5940 nM (active); in [8], 6680 nM (active); in assay [3] it was 747 nM (active). Besides, the Potency entry in assay [10] was “inactive”.

`C1=C2CCCN[C@H]2C2CC1[C@H]1CCCCN1C2` (some centres not stated): the Potency result in assay [5], in assay [6], in assay [7], in assay [8], in [1] and in assay [9] was “inactive” in each case. The Potency result in assay [10], in [3] and in assay [4] was “inactive” throughout.

Consider `C=C[C@H]1CN2CCc3c([nH]c4cccc(OC)c34)[C@@H]2C[C@@H]1/C(=C\OC)C(=O)OC`, for which the Potency result in assay [11], in assay [5], in assay [8], in [9] and in assay [10] was “inactive” in each case. In [4], the Potency was 17200 nM (active).

Regarding `C[C@]12CC(O)C3[C@@H](CC[C@@H]4C[C@@H](O)CC[C@]34CO)[C@@]1(O)CC[C@@H]2C1=CC(=O)OC1` (some centres not stated), the Potency is 4200 nM (active) in [6], 7470 nM (active) in [1], 4180 nM (active) in assay [2] and 5230 nM (active) in assay [10]. The Potency result in [3] is “inactive”.

Turning to `CCCCC1CC[C@H]2CCCC(CCC)N12` (some centres not stated), the Potency entry in assay [11], in assay [5], in assay [7], in assay [8], in assay [1] and in [9] was “inactive” throughout. In addition, the Potency result in assay [2], in assay [10], in assay [3] and in assay [4] was “inactive” in each case.

As for `CC[C@H](C)[C@H]1NC(=O)[C@@H](NC(=O)C(C)[C@H](O)C(C)C)[C@@H](C)OC(=O)C2COC(=O)CNC(=O)/C=C\[C@]3(CO3)[C@@H](C)Oc3ccc(cc3)[C@H](NC1=O)C(=O)N(C)C(Cc1ccccc1)C(=O)NC(C(C)O)C(=O)N2` (some centres not stated) (X2-T[d(aIle)][X3][ξNMeF][ξT][ξS]; ester 1-C; linker 3-6 via G), the Potency entry in assay [5], in assay [7], in assay [8], in assay [1], in [9] and in assay [10] was “inactive” throughout. The Potency result in assay [4] was “inactive”.

As for `C=CC(C)(C)[C@@]12C[C@H]3C(=O)N/C(=C\c4cnc[nH]4)C(=O)N3[C@@H]1Nc1ccccc12`, the Potency result in assay [5], in [6], in assay [7], in assay [8], in assay [1] and in assay [9] was “inactive” in each case. Also, the Potency result in assay [2], in assay [10] and in assay [3] was “inactive” in each case. The Potency in assay [4] is 34300 nM (active).

In the case of `C/C=C(\C)C(=O)O[C@@H]1[C@@H](O)[C@@H]2O[C@H]3[C@H](O[C@@H](CCCCC)CCCCCCC(=O)CCC(=O)OC[C@@H](O2)[C@H]1OC(=O)/C=C/c1ccccc1)O[C@H](C)[C@H](OC(C)=O)[C@@H]3O`, the Potency in assay [5] was 188 nM (active); in [6] it was 594 nM (active); in assay [7], 74.7 nM (active); in assay [8] it was 33.5 nM (active); in assay [2], 4.7 nM (active); in [3], 37.5 nM (active). For the same compound, in assay [4], the Potency is 86 nM (active). In addition, the Potency result in assay [9] is “inactive”.
